# About 83,000 compounds went through this panel and 20% of them were active in at least one assay; those are over-represented in the sample as a whole.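 Compound tested at a single concentration for 48 hours in 96-well plates; a percent growth value below 10 was scored as active.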 Unmarked numbers belong to inactive results. Active and inactive are the calls of the source.
# What was measured:
# Assay in all cases: NCI-60 one-dose screen, 48 h (100 = growth as untreated, 0 = no growth, -100 = all killed)
# Details in all cases: 10 µM
# [1] = system: HCT-15 colon
# [2] = system: HT29 colon
# [3] = system: SNB-75 CNS
# [4] = system: SNB-19 CNS
# [5] = system: U251 CNS
# [6] = system: PC-3 prostate
# [7] = system: SK-MEL-5 melanoma
# [8] = system: UACC-62 melanoma
# [9] = system: LOX IMVI melanoma
# [10] = system: SK-MEL-28 melanoma
Structure (SMILES),growth [1],growth [2],growth [3],growth [4],growth [5],growth [6],growth [7],growth [8],growth [9],growth [10]
COc1ccccc1[C@H]1C(C(=O)c2ccc(Cl)cc2)C2(N[C@@H]1c1ccccc1)C(=O)Nc1ccc(Cl)cc12 (stereo not given in full),7.83% (active),-3.95% (active),40.9%,21.2%,17%,13.3%,-75.4% (active),-27.3% (active),-74.6% (active),35.1%
Cc1ccc(C(C)C)cc1NC(=O)c1ccccc1N(C)C,76.6%,74.6%,112%,93%,87.6%,73.7%,86.8%,63.1%,86.8%,92.9%
CC1(C)CC[C@]23CC[C@]4(C)[C@H](CC[C@@H]5[C@@]6(C)CC[C@H](N)C(C)(C)[C@@H]6CC[C@]54C)[C@H]2[C@H]1OC3=O,-91.7% (active),-66.7% (active),-75.3% (active),-98.7% (active),-88.9% (active),-57.5% (active),-100% (active),-96.1% (active),-98.9% (active),-100% (active)
CC(C)C(=O)Nc1ccc(C(=O)NC(=S)Nc2ccc(C(=O)O)cc2)cc1,99.7%,111%,79.1%,97.8%,104%,101%,93.8%,91.5%,101%,102%
CC1(c2ccccc2)NC(=O)N(CC(=O)Nc2ccc(C(=O)/C=C/c3ccccc3)cc2)C1=O (stereo not given),2.92% (active),-23% (active),72.1%,66.1%,-15.2% (active),31.6%,20.4%,36.5%,-72% (active),62.3%
Cc1ccc(C(=O)N/C(=C2/OCCN2C)[P+](c2ccccc2)(c2ccccc2)c2ccccc2)cc1,110%,59.7%,99.9%,74.1%,75.5%,62.5%,72.2%,48.2%,44.8%,72.2%
COc1ccc(CCN2C(=O)/C(=C/c3csc(C#N)n3)SC2=S)cc1OC,-45.4% (active),-48.4% (active),71.7%,80%,89.8%,71.6%,74.2%,46.8%,-62.7% (active),18.9%
CCOP(=O)(OCC)O[C@H]1CC[C@]2(C)[C@H]3CC[C@@H]4[C@@H]([C@](C)(O)CCC=C(C)C)CC[C@@]4(C)[C@]3(C)CC[C@H]2C1(C)C,10.7%,-50.2% (active),51.4%,45.4%,12.8%,19.8%,-84.2% (active),43.5%,-100% (active),48.8%
CCCCOc1ccc(Nc2nc3ccccc3nc2Nc2ccc(OCCCC)cc2)cc1,64.4%,73.7%,89.5%,84.1%,67.3%,59.7%,96.3%,90.6%,102%,109%
CCCn1c(=O)c2[nH]c(-c3ccc(OCc4nc5ccc(C(F)(F)F)cc5[nH]4)cc3)nc2n(CCC)c1=O,23.1%,62%,84.6%,71.5%,37.6%,33.2%,37.1%,6.48% (active),35.5%,58.4%
COc1cc2c3c(n(CCCN4CCOCC4)c(=O)c2cc1OC)-c1nc2c(cc1C3=O)OCO2,41.5%,7.3% (active),49.9%,15%,-18.9% (active),43.6%,-6.78% (active),-8.82% (active),-76.6% (active),66.1%
CCOC(=O)C1=C(N)N(c2ccccc2)C2=C(C(=O)CC(C)(C)C2)C1c1ccccc1OC (stereo not given),96.3%,103%,94%,92.2%,111%,89.2%,97.2%,80.4%,101%,110%
CC(C)NC(=O)c1cc(-c2ccc(NC(=O)Nc3ccc(N4CCN(C)CC4)c(C(F)(F)F)c3)cc2)nc2cccnc12,-89.6% (active),-86.6% (active),-96.2% (active),-93.2% (active),-86.2% (active),-72.9% (active),-100% (active),-97.1% (active),-99.2% (active),-99.3% (active)
O=C(NO)c1ccc(Cn2ccc3c(NCc4ccccc4)ncnc32)cc1,-16.7% (active),0.726% (active),-8.17% (active),-7.76% (active),-34% (active),7.14% (active),-75% (active),-43.3% (active),-99.6% (active),0.239% (active)
CC(=O)c1ccc(Nc2nc(SC(C)C)nc(-c3ccccc3)c2C#N)cc1,48.7%,48.1%,42.3%,-20% (active),10.2%,71.9%,38.1%,77.9%,0.768% (active),31.3%
CC(C)c1ccc(C(=O)Nc2sc3c(c2C(N)=O)CCC(=O)C3=O)cc1,71.5%,110%,98.2%,97.4%,92.6%,82.8%,99.1%,94.3%,82.7%,110%
N#Cc1c(NC(=O)c2ccc(C(F)(F)F)c(Cl)c2)sc2c1CCC(=O)C2,-62.3% (active),-25.8% (active),-37.7% (active),-55.3% (active),-84.7% (active),-10.2% (active),-98.8% (active),-78.9% (active),-52.6% (active),-83.4% (active)
COc1ccc2nc(Cl)c(-c3cc(-c4ccccc4)nc(=S)[nH]3)cc2c1,46.4%,43.7%,41.5%,83.6%,87.2%,67.3%,6.49% (active),23.2%,60.3%,50%
O=C(Nc1ccc(I)cc1)Nc1nc2ccc([N+](=O)[O-])cc2s1,-100% (active),-93.3% (active),-93.4% (active),-94.3% (active),-94% (active),-75.7% (active),-100% (active),-98% (active),-100% (active),-99% (active)
N#Cc1ccc(NC(=O)CSc2ccc(-c3ccc(Br)cc3)nn2)cc1,72.7%,84.1%,76%,64%,87.7%,58.6%,4.86% (active),29.9%,52.8%,62.4%
Cc1cccc2cc(-c3cc(-c4ccccc4)nc(=S)[nH]3)c(Cl)nc12,53.2%,86.5%,103%,82.2%,99.1%,72.5%,23.6%,37.5%,66.9%,59.8%
CC(=O)OC[C@@]1(C)C2CC[C@]3(C)C(CC=C4C5CC(C)(C)CC[C@]5(C(=O)Nc5ccccc5)CC[C@]43C)[C@@]2(C)C[C@@H](OC(C)=O)[C@@H]1OC(C)=O (stereo not given in full),25.1%,28.5%,58.4%,39.9%,39.9%,27.7%,2.74% (active),31%,3.23% (active),59.2%
O=C(Nc1cccc(C(F)(F)F)c1)c1cncc(C#Cc2cnc3cccnn23)c1,37.7%,49.4%,122%,82.7%,67.6%,35.3%,25.6%,35.4%,22.1%,63.2%
COc1cc(Cn2c(C(F)(F)F)cc3c(Cl)ncnc32)ccn1,-48.3% (active),69.7%,-60.9% (active),-8.63% (active),12.7%,29.3%,-20.4% (active),0.529% (active),-100% (active),27.9%
CC1=C(c2cc(-c3ccc(Cl)cc3)c(C#N)c(N)n2)C(c2ccccc2)NC(=S)N1 (stereo not given),10.9%,24.7%,36.5%,75.4%,38.8%,49.8%,58.1%,62.7%,-49.2% (active),57.7%
O=C(c1ccc(O)cc1)C1[C@H](c2ccc(Br)cc2)[C@@H](c2ccccc2)NC12C(=O)Nc1ccc(Br)cc12 (stereo not given in full),-47.3% (active),-31.5% (active),45.8%,11.8%,-48.7% (active),21.4%,-76.7% (active),-35.7% (active),-100% (active),26.2%
COc1cccc(-c2ccc(/C=N/NC(=O)c3[nH]c4ccc(Br)cc4c3-c3ccccc3)o2)c1,1.34% (active),-9.03% (active),31%,40.3%,7.57% (active),20.2%,-0.615% (active),28.8%,12.3%,42.5%

# Source: PubChem BioAssay (NCI)
